Among the data in PubChem BioAssay (NCI) are growth values, retold here.

About 83,000 compounds went through this panel and 20% of them were active in at least one assay; those are over-represented in the sample as a whole.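 96-well plates, one dose, 48 hours. Percent growth reported; active if below 10.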 Values without a mark were called inactive. Active and inactive are the calls of the source.

One assay has as its system HOP-62 NSCLC. Description: NCI-60 one-dose screen, 48 h (100 = growth as untreated, 0 = no growth, -100 = all killed). The following applies: 10 µM unless noted.
As to `COc1cc(-c2nn(-c3ccccc3)cc2-c2ccnc(NCCNS(=O)(=O)c3ccc(Cl)cc3)n2)ccc1Cl`, the growth is 48%.

As to `COc1cccc(-c2nc3sccn3c2-c2ccnc(NCCNS(=O)(=O)c3cccc(Cl)c3)c2)c1`, the growth was 70.9%.

Take `O=C1N=c2cc3c(cc2=C/C1=C/c1sc(=S)n(CCc2ccc(O)cc2)c1O)OCCO3`: the growth is 97%.

Take `COc1ccc(OC)c2c1[nH]c(=O)c1c3ncccc3cn21`: the growth was 31.7%.

With `O=S(=O)(Nc1cccc(Cl)c1)c1ccc(-c2cnc(C3CC3)o2)cc1`, the growth was 31.9%.

As for `COc1ccc(NC(=O)CSc2nc(C)c(C(C)=O)n2-c2ccc(Cl)cc2)cc1`, the growth was 88.5%.

Consider `Cc1cc(/C=C\c2ccc3ccccc3[n+]2C)c(O)c2ncccc12`, for which the growth was 20.3%.

As for `CN(C)c1ccc(-c2ccc3[nH]c(=O)nc(-c4ccccc4)c3c2)cn1`, the growth is 63%.

As to `O=C(c1ccccc1)N1N=C(c2ccccc2)CC1c1nnc2n(Cc3ccccc3)c(=O)c3c4c(sc3n12)CCCC4` (stereo unspecified), the growth was 98%.

As for `N#Cc1c(N)nc2c(C#N)c(NC(=O)c3ccccc3)nn2c1-c1ccccc1`, the growth is 90.7%.

For the compound `COc1ccc(-c2nc3ccc4[nH]ncc4c3c3c2CCCC3)cc1B(O)O`, the growth was 51.3%.

On to `C(=N\Nc1ncc(-c2cc3cc4c(cc3o2)OCO4)s1)/c1ccco1`, for which the growth was 62.1%.

As to `Cn1c(-c2c(N)n(Cc3cccnc3)c3nc(C#N)c(C#N)nc23)nc2ccccc21`, the growth is 95.3%.

For the compound `C[n+]1cccc(CC(=O)NO)c1`, the growth was 92.7%.

Turning to `C=CCSc1nc2ccccc2cc1/C=N/O`, the growth was 77.1%.

For `O=C(CCCCCCN1CC(=O)N2[C@@H](c3ccccc3Cl)c3[nH]c4ccccc4c3C[C@H]2C1=O)NO`, the growth was 73.3%.

On to `CCCCCCCOc1c(OC)cc(C2CC(=O)Nc3c2c(C)nn3-c2nc3ccccc3[nH]2)cc1OC` (stereo unspecified), for which the growth was -22.6% (active).

Take `COC(=O)c1c2c(c[n+]([O-])c1C)C(=O)C=CC2=O`: the growth was 104%.

As for `COc1cccc(-c2nn(-c3ccccc3)cc2-c2ccnc(NCCCNC(=O)Nc3ccc(Cl)c(Cl)c3)c2)c1`, the growth is -5.99% (active).

For `Cc1ccc(NS(=O)(=O)c2ccc3c(c2)C2OCCC2C(c2ccc(C(=O)C(C)C)cc2)N3)cc1C` (stereo unspecified), the growth was 70.3%.

Turning to `Cc1cc(NCc2cc(Nc3ccnc4cc(Cl)ccc34)ccc2F)nc(N2CCSCC2)n1`, the growth is -41.6% (active).

In the case of `O=C(/C=C/c1ccc(Cl)nc1)c1ccc(Cl)cc1Cl`, the growth was 106%.

In the case of `CCN(CC)CCCC(C)Nc1c2ccc(Cl)cc2nc2ccc(O)cc12` (stereo unspecified), the growth was 42.1%.

Consider `CCCCCCCC/C=C\CCCCCCCCOc1ccccc1CC(=O)NCC[N+](C)(C)C`, for which the growth is 37%.

With `Cc1cc(NCc2cc(Nc3ccnc4cc(Cl)ccc34)ccc2F)nc(N2CCCC2)n1`, the growth is -13.3% (active).

For the compound `COc1ccc(C(=O)COc2ccc(/C=C3\Oc4ccccc4C3=O)cc2)cc1`, the growth is 90.8%.

Turning to `Cn1c2c(c3ccc(Cl)c(Cl)c31)C(C#N)C1(CCNCC1)NC2=O` (stereo unspecified), the growth is 23.8%.

On to `N#Cc1c(-c2ccccn2)[nH]c(=S)[nH]c1=O`, for which the growth is 99.9%.

With `Oc1c(CN2CCCC2)cc(COCc2ccc(Br)cc2)c2cccnc12`, the growth is -4.92% (active).

Regarding `COc1ccc(N2CCN(c3nc(-c4cc(OC)c(OC)c(OC)c4)nc4ccccc34)CC2)cc1`, the growth is 83.9%.

`Nc1n[nH]c(-c2cc(Cl)ccc2O)c1-c1ccccc1`: the growth was 83.6%.

Regarding `Cc1ccc(-c2cc(-c3ccccc3C)[nH]c(=O)c2C#N)s1`, the growth is 90.4%.

As for `O=C(COc1ccc(/C=C2\Oc3ccccc3C2=O)cc1)c1ccc(Cl)cc1`, the growth was 91.1%.

On to `O=C1CCC2=C3C4CCCCC4C(=O)C4CCCC(OC2C1)C34` (stereo unspecified), for which the growth is 34.5%.

For the compound `O=C(Nc1ccccc1Cl)Oc1ccc(-c2ccccc2)cc1`, the growth was 96.3%.

Turning to `N#C/C(=C\c1ccc(-c2ccccc2F)o1)c1nc(-c2ccco2)cs1`, the growth was 89%.

Turning to `O=[N+]([O-])c1ccc(Sc2cccc[n+]2[O-])c2nonc12`, the growth was 101%.

Take `COc1cccc(C(=O)NCCNc2cc(-c3cn(-c4ccccc4)nc3-c3cccc(OC)c3)ccn2)c1`: the growth was 61%.

The subject of another assay is NCI-H460 lung. The assay is described as above. The following applies: 10 µM unless noted.
Take `COc1cc(-c2nn(-c3ccccc3)cc2-c2ccnc(NCCNS(=O)(=O)c3ccc(Cl)cc3)n2)ccc1Cl`: the growth was 19%.

On to `COc1cccc(-c2nc3sccn3c2-c2ccnc(NCCNS(=O)(=O)c3cccc(Cl)c3)c2)c1`, for which the growth is 45.4%.

On to `O=C1N=c2cc3c(cc2=C/C1=C/c1sc(=S)n(CCc2ccc(O)cc2)c1O)OCCO3`, for which the growth was 83.8%.

On to `COc1ccc(OC)c2c1[nH]c(=O)c1c3ncccc3cn21`, for which the growth was -3.99% (active).

In the case of `O=S(=O)(Nc1cccc(Cl)c1)c1ccc(-c2cnc(C3CC3)o2)cc1`, the growth was 16.5%.

Take `COc1ccc(NC(=O)CSc2nc(C)c(C(C)=O)n2-c2ccc(Cl)cc2)cc1`: the growth was 102%.

`Cc1cc(/C=C\c2ccc3ccccc3[n+]2C)c(O)c2ncccc12`: the growth was 4.5% (active).

On to `CN(C)c1ccc(-c2ccc3[nH]c(=O)nc(-c4ccccc4)c3c2)cn1`, for which the growth was 18.3%.

Turning to `O=C(c1ccccc1)N1N=C(c2ccccc2)CC1c1nnc2n(Cc3ccccc3)c(=O)c3c4c(sc3n12)CCCC4` (stereo unspecified), the growth was 107%.

Consider `N#Cc1c(N)nc2c(C#N)c(NC(=O)c3ccccc3)nn2c1-c1ccccc1`, for which the growth is 96.8%.

With `COc1ccc(-c2nc3ccc4[nH]ncc4c3c3c2CCCC3)cc1B(O)O`, the growth was 35.3%.

Regarding `C(=N\Nc1ncc(-c2cc3cc4c(cc3o2)OCO4)s1)/c1ccco1`, the growth was 13.3%.

Take `Cn1c(-c2c(N)n(Cc3cccnc3)c3nc(C#N)c(C#N)nc23)nc2ccccc21`: the growth was 106%.

Regarding `C[n+]1cccc(CC(=O)NO)c1`, the growth was 101%.

Consider `C=CCSc1nc2ccccc2cc1/C=N/O`, for which the growth is 90.4%.

In the case of `O=C(CCCCCCN1CC(=O)N2[C@@H](c3ccccc3Cl)c3[nH]c4ccccc4c3C[C@H]2C1=O)NO`, the growth was 67.8%.

In the case of `CCCCCCCOc1c(OC)cc(C2CC(=O)Nc3c2c(C)nn3-c2nc3ccccc3[nH]2)cc1OC` (stereo unspecified), the growth is -26.8% (active).

For the compound `COC(=O)c1c2c(c[n+]([O-])c1C)C(=O)C=CC2=O`, the growth was 98.4%.

Consider `COc1cccc(-c2nn(-c3ccccc3)cc2-c2ccnc(NCCCNC(=O)Nc3ccc(Cl)c(Cl)c3)c2)c1`, for which the growth was 18.5%.

On to `Cc1ccc(NS(=O)(=O)c2ccc3c(c2)C2OCCC2C(c2ccc(C(=O)C(C)C)cc2)N3)cc1C` (stereo unspecified), for which the growth is 31.7%.

On to `Cc1cc(NCc2cc(Nc3ccnc4cc(Cl)ccc34)ccc2F)nc(N2CCSCC2)n1`, for which the growth is 6.39% (active).

In the case of `O=C(/C=C/c1ccc(Cl)nc1)c1ccc(Cl)cc1Cl`, the growth is 98%.

Regarding `CCN(CC)CCCC(C)Nc1c2ccc(Cl)cc2nc2ccc(O)cc12` (stereo unspecified), the growth was 14.7%.

As to `CCCCCCCC/C=C\CCCCCCCCOc1ccccc1CC(=O)NCC[N+](C)(C)C`, the growth was 23.8%.

As for `Cc1cc(NCc2cc(Nc3ccnc4cc(Cl)ccc34)ccc2F)nc(N2CCCC2)n1`, the growth was -51.7% (active).

For `COc1ccc(C(=O)COc2ccc(/C=C3\Oc4ccccc4C3=O)cc2)cc1`, the growth was 102%.

As to `Cn1c2c(c3ccc(Cl)c(Cl)c31)C(C#N)C1(CCNCC1)NC2=O` (stereo unspecified), the growth was 18.3%.

With `N#Cc1c(-c2ccccn2)[nH]c(=S)[nH]c1=O`, the growth was 108%.

With `Oc1c(CN2CCCC2)cc(COCc2ccc(Br)cc2)c2cccnc12`, the growth was -21.8% (active).

For the compound `COc1ccc(N2CCN(c3nc(-c4cc(OC)c(OC)c(OC)c4)nc4ccccc34)CC2)cc1`, the growth was 87%.

As for `Nc1n[nH]c(-c2cc(Cl)ccc2O)c1-c1ccccc1`, the growth was 102%.

On to `Cc1ccc(-c2cc(-c3ccccc3C)[nH]c(=O)c2C#N)s1`, for which the growth is 98.7%.

Regarding `O=C(COc1ccc(/C=C2\Oc3ccccc3C2=O)cc1)c1ccc(Cl)cc1`, the growth was 115%.

Take `O=C1CCC2=C3C4CCCCC4C(=O)C4CCCC(OC2C1)C34` (stereo unspecified): the growth is -18.6% (active).

`O=C(Nc1ccccc1Cl)Oc1ccc(-c2ccccc2)cc1`: the growth is 105%.

For the compound `N#C/C(=C\c1ccc(-c2ccccc2F)o1)c1nc(-c2ccco2)cs1`, the growth is 95.1%.

In the case of `O=[N+]([O-])c1ccc(Sc2cccc[n+]2[O-])c2nonc12`, the growth is 56.8%.

As for `COc1cccc(C(=O)NCCNc2cc(-c3cn(-c4ccccc4)nc3-c3cccc(OC)c3)ccn2)c1`, the growth was 57.4%.
